SMILES strings stand for the structures. Results filed as inconclusive are left out. Calls of active or inactive are those of the source. The calls were made as follows: active = hit-call score of the fitted dose curve at least 0.9, where 1 is the maximum; inconclusive = response in the unintended direction; inactive = score below 0.9.

In PubChem BioAssay (EPA / NIEHS) one finds outcome data, which are given here for 40 compounds.

The nature of this experiment: ATG_GAL4_TRANS: Attagene TRANS-FACTORIAL HepG2 Assay for GAL4 (Internal Marker) (AID 2282976). The conditions noted are these: HepG2 Attagene TRANS GAL4 internal marker reporter. The method, then: ATG_TRANS is a cell-based, multiplexed-readout assay that uses HepG2, a human liver cell line, with measurements taken at 24 hours after chemical dosing in a 24-well plate.ATG_GAL4_TRANS is one of 30 assay component(s) measured or calculated from the ATG_TRANS assay. It is designed to make measurements of mRNA induction, a form of inducible reporter, as detected with fluorescence intensity signals by Reverse transcription polymerase chain reaction (RT-PCR) and Capillary electrophoresis technology.Data from the assay component ATG_GAL4_TRANS was analyzed into 1 assay endpoint. This assay endpoint, ATG_GAL4_TRANS, was analyzed in the positive analysis fitting direction relative to DMSO as the negative control and baseline of activity. Using a type of inducible reporter, measures of mRNA for gain-of-signal activity can be used to understand the background control at the transcription factor-level as they relate to the gene . Furthermore, this assay endpoint can be referred to as a secondary readout, because this assay has produced multiple assay endpoints where this one serves a background control function. To generalize the intended target to other relatable targets, this assay endpoint is annotated to the background measurement intended target family, where the subfamily is baseline control.
Human liver HepG2 cells are transiently transfected with multiple reporter transcription units (MRTUs) in 6-well plates using FuGene 6 reagent (Roche; 3 ml FuGene/1 mg DNA). The MRTU constructs are regulated by a cis-regulating element (promoter). […] A major difference between the CIS and TRANS system is that in CIS activities of endogenous TFs are measured, whereas the TRANS assay evaluates changes in activities of exogenous, chimeric NR-Gal4 proteins. […] At the end of 24 hour incubation, total RNA was isolated using TriZol reagent (Invitrogen). The isolated RNA is then reverse-transcribed using oligo(dT) primer and Mo-MLV reverse transcriptase (Invitrogen) with DNAse I (Ambion) treatment for 30 min. The one-tenth of the produced cDNA was amplified by PCR using Taq DNA polymerase (Invitrogen) and two reporter sequence-specific primers. The PCR products were fluorescently labeled by primer extension with 6-arboxyfluorescein (6-FAM) 5'-labeled reporter sequence-specific primer (2 min at 95 C, 20 s at 68 C and 10 min at 72 C) and these products were digested with 5U of HpaI (New England Biolabs) for 2h at 37 C. The fragments were purified using Qiaquick PCR columns (Qiagen), analyzed on an ABI 3130xL genetic analyzer (Applied Biosystems) with peak positions identified by using a set of X-rhodamine (ROX)-labeled MapMarker1000 molecular weight standards (BioVentures). The raw capillary electrophoresis data was processed using Attagraph software (Attagene).
On to `O=C(NCO)NCO`, for which the call was inactive.
The entry for `Clc1nc(Cl)nc(Cl)n1` is “inactive”; for `C[C@@H](Oc1ccc(Cl)cc1Cl)C(=O)O` it is “inactive”; for `CC(C)(OO)c1ccccc1` it is “inactive”.
The entry for `ClCCBr` is “inactive”.
In the case of `N#CN=C(N)N` it was “inactive”; in that of `CCc1ccccc1N`, “inactive”; in that of `CC1(C)CCC(Cc2ccc(Cl)cc2)C1(O)Cn1cncn1` (stereo not given), “inactive”.
Take `CC(=[OH+])/C=C(/C)[O-].CC(=[OH+])/C=C(/C)[O-].CC(=[OH+])/C=C(/C)[O-].[Fe]`: the result was inactive.
`CN(C)N=O`: the outcome was inactive.
The entry for `Oc1c(I)cc(I)cc1I` is “inactive”; for `NNC(=S)NN` it is “inactive”; for `NC(=S)Nc1ccccc1` it is “inactive”.
The entry for `COS(=O)(=O)c1ccc(C)cc1` is “inactive”.
The entry for `CCC[CH2][Sn]([CH2]CCC)([CH2]CCC)[O]C(=O)c1ccccc1` is “inactive”; for `CCCCCCCCSC(=O)Oc1cc(Cl)nnc1-c1ccccc1` it is “inactive”.
For `O=C(Nc1ccc2[nH]ccc2c1)c1cc2cc(F)ccc2n1Cc1cccc(F)c1`, the compound was classed as inactive.
As for `O=C1C(Cl)=C(Cl)C(=O)c2ccccc21`, the call was inactive.
The entry for `CCN1CCC2(CC1)COc1cc3c(cc12)N(C(=O)c1ccc(-c2ccc(-c4nnc(C)o4)cc2C)cc1)CC3` is “inactive”; for `Cc1cc(=O)[nH]o1` it is “inactive”.
Turning to `NC(=O)O`, the call was inactive.
In the case of `Cc1ccccc1N` it was “inactive”; in that of `CCC(=O)c1ccccc1`, “inactive”.
In the case of `C[C@]12CC[C@H](O)CC1=CC[C@@H]1[C@@H]2CC[C@]2(C)C(=O)CC[C@@H]12` it was “inactive”; in that of `C=CC(=O)N(C)C`, “inactive”; in that of `O=C(Cl)c1ccc(Cl)cc1`, “inactive”.
The entry for `CC(C)C1CCC(Cc2ccc(Cl)cc2)C1(O)Cn1cncn1` (stereo not given) is “inactive”; for `N#CCCO` it is “inactive”.
Regarding `Cn1sc(Cl)cc1=O`, the compound was classed as inactive.
The entry for `O=c1[nH]c(=O)[nH]c(=O)[nH]1` is “inactive”.
The entry for `CC(C)(c1ccc(OCC2CO2)cc1)c1ccc(OCC2CO2)cc1` (stereo not given) is “inactive”; for `CC1(C)Cc2cccc(O)c2O1` it is “inactive”.
On to `CC(=O)C=C(C)C`, for which the call was inactive.
In the case of `O=P(O)(O)CN(CP(=O)(O)O)CP(=O)(O)O` it was “inactive”.
With `ClC1(Cl)C2(Cl)C3(Cl)C4(Cl)C(Cl)(Cl)C5(Cl)C3(Cl)C1(Cl)C5(Cl)C24Cl` (stereo not given), the result was inactive.
The entry for `COc1ccc(OC)c(C=O)c1` is “inactive”.
In the case of `ClC1=C(Cl)[C@]2(Cl)[C@@H]3[C@@H](Cl)[C@@H](Cl)C[C@@H]3[C@@]1(Cl)C2(Cl)Cl` it was “inactive”.
The entry for `CCC[CH2][Sn]([Cl])([Cl])[Cl]` is “inactive”.
Turning to `O=C1CCCN1`, the compound was classed as inactive.
The entry for `CCN(CC)C(=O)Cl` is “inactive”.
